Bioassay records deposited in PubChem by National Center for Advancing Translational Sciences (NCATS).
Most compounds without a hit are left out; they make up all but 11% or so of the library.
L3MBTL1 inh – qHTS Assay for the Inhibitors of L3MBTL1. Lethal(3)malignant brain tumor-like protein 1 (Homo sapiens), Q9Y468. AlphaScreen L3MBTL1–H3K9me1 peptide binding. Potency, µM (highest dose often 57.1 µM), usual class: inhibitors. 0.66% of 230,000 active; also: nearly all actives have a fitted effect of over 60% in size
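L3MBTL1 (50 nM) pre-complexed 30 min with biotinylated H3(1-15)K9me1 peptide (75 nM), then compounds added for 30 min at room temperature; AlphaScreen streptavidin donor/nickel chelate acceptor beads (10 ug/mL final) read after 30 min dark incubation.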
JMJD2A Tudor – qHTS Assay for Inhibitors of JMJD2A-Tudor Domain; Lysine-specific demethylase 4A (Homo sapiens), O75164; AlphaScreen JMJD2A-Tudor / H3K4me3 peptide binding; Potency, µM (series often up to 114 µM), actives largely listed as inhibitors; 4.4% of 390,000 active; AID 504339, 2011; also: nearly all actives have a fitted effect of over 50% in size
BAZ2B block – qHTS Assay for Inhibitors of BAZ2B | 4.4% of 360,000 active | AlphaScreen BAZ2B-H3K14Ac peptide displacement | Potency, µM (titrated, usually from 114 µM), actives largely listed as inhibitors | Bromodomain adjacent to zinc finger domain protein 2B (Homo sapiens), Q9UIF8; also: nearly all actives have a fitted effect of over 60% in size
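Complex of BAZ2B and biotin-H3K14Ac (50 nM apiece) forms over 30 min at RT, then faces library compounds up to 110 uM for another 30 min; AlphaScreen beads added, 20 min dark incubation, luminescence read.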
HP1b binding inh – HTS for Inhibitors of HP1-beta Chromodomain Interactions with Methylated Histone Tails; Chromobox protein homolog 1 (Homo sapiens), P83916; AlphaScreen HP1-beta / biotin-H3K9me3 peptide binding; Potency, µM (doses to about 114 µM), actives largely listed as inhibitors; 0.56% of 390,000 active; also: nearly all actives have a fitted effect of over 70% in size
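HP1-beta protein (50 nM final) preincubated 30 min at room temperature with biotinylated H3(1-18)K9me3 peptide (50 nM) in PBS pH 7.4, 0.01% Tween-20, then compound added for 30 min. AlphaScreen streptavidin donor/nickel chelate acceptor beads (10 ug/mL final), 30 min dark, luminescence read.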
G9a inh – qHTS Assay for Inhibitors of Histone Lysine Methyltransferase G9a. Histone-lysine N-methyltransferase EHMT2 (Homo sapiens), Q96KQ7. G9a H3K9 monomethylation, AlphaScreen, 2 h. Potency, µM (top dose mostly 102 µM), usual class: inhibitors. 8.8% of 350,000 active. AID 504332, 2011; also: nearly all actives have a fitted effect of over 75% in size
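Chemiluminescent proximity detection of H3K9 monomethylation, read after 10 min bead incubation in the dark. Reaction: 20 nM G9a, 500 nM biotin-H3K9 peptide, 20 uM SAM cofactor, 2 h, room temperature, following 15 min enzyme-compound preincubation.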
Each line names hits and unclear results; the compound was inactive in the other large screens. Calls follow the shape of the dose curve; as a rule, active = well fitted inhibition curve with a large enough effect; inconclusive = small, poorly fitted or top-dose-only effect; inactive = no such curve, though single readings can be large or run the other way.

NC(=O)c1ccccc1NC(=O)CSC1=NCCS1	G9a inh 50µM (no result: L3MBTL1 inh)
COc1cccc(C(=O)N2CCN(Cc3ccccc3C(F)(F)F)CC2)c1	BAZ2B block 28.2µM, HP1b binding inh inconclusive, G9a inh 3.55µM
Cc1ccc(NC(=S)N=Nc2c(O)n(C)c3ccc(S(=O)(=O)N4CCOCC4)cc23)cc1C	none
O=C(NC(=S)NCCC1=CCCCC1)c1ccccc1Br	BAZ2B block 50µM (no result: G9a inh)
COc1ccc(S(=O)(=O)N2CCN(CCCOc3ccc(F)cc3)CC2)cc1OC	none (no result: L3MBTL1 inh)
Cc1ccc(OCCCCn2ccnc2C)c(C)c1	JMJD2A Tudor 1µM, BAZ2B block 22µM, HP1b binding inh inconclusive, G9a inh 2µM
COc1ccc(-c2oc(NC(=O)CCl)c(C#N)c2-c2ccc(OC)cc2)cc1	JMJD2A Tudor inconclusive, BAZ2B block 50µM, G9a inh 50µM (no result: L3MBTL1 inh)
Cc1ccccc1Cc1n[nH]c(=S)n1N	JMJD2A Tudor 2.8µM, HP1b binding inh inconclusive, G9a inh 2.5µM
OCC[C@@H]1C[C@H](O)[C@@H](O)[C@]2(OCCc3ccccc32)O1	none
COc1cccc(N2CC(NC(=O)COc3ccc4ccccc4c3)CC2=O)c1 (configuration not stated)	none (no result: L3MBTL1 inh)
O=C(CSc1ccc(-c2ccccn2)nn1)NC1CCCC1	JMJD2A Tudor 3.16µM, BAZ2B block 3.16µM (no result: L3MBTL1 inh)
CC(C)(C)C(=O)Nc1ccc(C(=O)Nc2cccc(Oc3ccc(C(=O)O)c(C(=O)O)c3)c2)cc1	G9a inh 45µM
Cn1cccc1Cc1nnc(SCC(=O)NC2CCCCC2)n1CCc1ccccc1	JMJD2A Tudor inconclusive, G9a inh 45µM
CCOc1ccccc1NC(=O)CSc1nc2c(oc3ccccc32)c(=O)n1-c1ccc(F)cc1	none (no result: L3MBTL1 inh)
S=C1NC(c2cccs2)=CC(c2ccc(Br)cc2)N1 (configuration not stated)	JMJD2A Tudor inconclusive, BAZ2B block inconclusive, G9a inh 16µM
CC(C)(C)c1csc(NC(=O)c2cccs2)n1	G9a inh inconclusive
O=C(CCSCc1cnn(-c2ccccc2)c1-n1cccc1)NCc1ccccc1Cl	G9a inh inconclusive (no result: L3MBTL1 inh)
COc1cc(C2c3sc(=O)[nH]c3SC3C(=O)N(c4ccc(C)cc4)C(=O)C32)ccc1O (configuration not stated)	BAZ2B block inconclusive, G9a inh inconclusive
O=[N+]([O-])c1ccc(N2CCCCC2)cc1NCCOc1ccccc1	BAZ2B block inconclusive, HP1b binding inh inconclusive, G9a inh inconclusive
CCO/C=C1/C(=O)N(CC)c2ccccc21	G9a inh inconclusive
CCn1ccnc1CN(C)C(=O)CC1C(=O)NCCN1Cc1c(F)cccc1Cl (configuration not stated)	G9a inh inconclusive
Cc1c(C)c2cc(Cl)c(O)c(CN3CCCCC3)c2oc1=O	none (no result: L3MBTL1 inh)
CCOc1cc2[nH]c(=O)n(CCCC(=O)N3CCN(c4ccc(OC)cc4)CC3)c(=O)c2cc1OCC	none (no result: L3MBTL1 inh)
O=C(c1cnc(N2CCCCC2)c2ccccc12)N1CCN(c2cccc(Cl)c2)CC1	none (no result: L3MBTL1 inh)
Nc1ccc(N2CCN(C(=O)c3ccco3)CC2)cc1	JMJD2A Tudor inconclusive, BAZ2B block inconclusive, G9a inh 20µM
